Laboratory results from PubChem BioAssay (NCI).
“And” between values parts separate entries of the source, which are not always exact repeats. Equal values may be shown once. The panel holds about 79,000 compounds, 15% with a hit somewhere; the sample as a whole holds those more often. Cut-off read from the data, not from the text of the source: active = growth inhibition above about 70%; inactive = the rest.

Legend:
[1] = NCI Yeast Anticancer Drug Screen. Data for the rad50 strain (AID 155);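 note: 0% = growth of vehicle-only cultures of the same strain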; conditions: S. cerevisiae rad50 strain growth inhibition, stronger effect = higher value; at 50.0 µM unless noted
Method in brief: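 Yeast carrying a defined DNA repair defect were exposed to test compounds, and growth was compared with vehicle-treated controls to give percent inhibition.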

[2] = NCI Yeast Anticancer Drug Screen. Data for the mec2-1 strain (AID 157); conditions: S. cerevisiae mec2-1 strain, stronger effect = higher value; at 50.0 µM unless noted
Method in brief: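 Readout is yeast growth inhibition, normalised to vehicle-treated controls, in the mec2-1 strain exposed to compound.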

[3] = NCI Yeast Anticancer Drug Screen. Data for the sgs1 mgt1 strain (AID 161);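 note: 0% = growth of cultures given vehicle only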; conditions: S. cerevisiae sgs1 mgt1 strain, stronger effect = higher value; at 50.0 µM unless noted
Method in brief: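 Compounds are added to genetically altered yeast, and growth is compared with cultures given vehicle alone to give percent inhibition.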

[4] = NCI Yeast Anticancer Drug Screen. Data for the cln2 rad14 strain (AID 165);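 note: 0% = growth equal to vehicle treated cultures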; conditions: S. cerevisiae cln2 rad14 strain, stronger effect = higher value; at 50.0 µM unless noted
Method in brief: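 Relative to vehicle controls, growth inhibition of compound-treated cln2 rad14 yeast was recorded.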

[5] = NCI Yeast Anticancer Drug Screen. Data for the bub3 strain (AID 167); conditions: S. cerevisiae bub3 mutant strain, stronger effect = higher value; at 50.0 µM unless noted
Method in brief: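 Compounds were applied to a genetically altered yeast strain carrying a cell-cycle control defect. Growth inhibition was scored against vehicle-treated controls.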

[6] = NCI Yeast Anticancer Drug Screen. Data for the mlh1 rad18 strain (AID 175); conditions: S. cerevisiae mlh1 rad18 strain growth inhibition, stronger effect = higher value; at 50.0 µM unless noted
Method in brief: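 Test agents were incubated with a yeast strain of defined genotype (DNA damage repair defect). Inhibition of growth was derived by comparison with vehicle-exposed cultures.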

Measured: growth inhibition

CCNc1ncnc2c1nnn2CC
inactive: [1] -5.55% | [2] -12.2% | [3] -15.8% | [4] -7.75% | [5] -27.4% | [6] 6.75%

Cc1cc(=O)[nH]c(NN2C(Cl)C(=O)C2c2ccccc2O)n1 (stereo unspecified)
inactive: [1] 16.4% | [2] -31.5% | [3] 13.3% | [4] 2.95% | [5] -9.3% | [6] -13.8%

COc1ccc(C(c2ccc(OC)cc2)N2C(=O)CCC2C(=O)O)cc1 (stereo unspecified)
inactive: [1] -28.6% | [2] 21.2% | [3] -48.8% | [4] 17.1% | [5] -1% | [6] -12.6%

CCCCC(/C=C(\C(C)=O)C(=O)OCC)CC (stereo unspecified)
inactive: [1] -5.95% | [2] -39.1% | [3] -28.1% | [4] -10.5% | [5] -37% | [6] -40.6%

O=C(c1ccccc1)C1(c2ccccc2)OC1(C(=O)c1ccccc1)c1ccccc1 (stereo unspecified)
inactive: [1] 15.4% | [2] -4.75% | [3] 7.5% | [4] -7.65% | [5] -3.3% | [6] 4.2%

O=C(Nc1ccc(-c2cn3ccccc3n2)cc1)c1ccccc1O
inactive: [1] 7.7% | [2] -11.8% | [3] 20.6% | [4] 36.1% | [5] 10.2% | [6] 4.75%

COC(C)(/C(C)=N/O)c1ccc(-c2ccccc2)cc1 (stereo unspecified)
inactive: [1] 7.85% | [2] -7.95% | [3] 2.8% | [4] -0.65% | [5] 16.6% | [6] 19.7%

O=C(Nc1ccc(Cl)cc1Cl)c1cc2nc3ccccc3c(=O)n2c2ccccc12
inactive: [1] 29.6% | [2] 13.6% | [3] 12.1% | [4] 7.7% | [5] 17.3% | [6] 30.6%

CCCC(=O)Nc1ccc(C2=NNC(=O)C3CC23)cc1 (stereo unspecified)
inactive: [1] 31.2% | [2] 26.6% | [3] 33.5% | [4] -20% | [5] 27.9% | [6] 36.5%

CCO/C=C(\C)CC1([N+](=O)[O-])C(=O)c2ccccc2C1=O
inactive: [1] 7.95% | [2] -4.75% | [3] 16.1% | [4] -3.75% | [5] 11.5% | [6] 15.8%

O=C(NCCOC(=O)OCCNC(=O)NC1CCCCC1)NC1CCCCC1
inactive: [1] -12.8% | [2] -30% | [3] 0.9% | [4] 4.1% | [5] 4.1% | [6] -13.5%

CN1c2ccccc2C(=O)N2C(=O)CCC21C (stereo unspecified)
inactive: [1] -38.9% | [2] -15.4% | [3] -20.7% | [4] -14.2% | [5] -13.4% | [6] -11.1%

CC(C)OC(=O)C(O)c1ccccc1 (stereo unspecified)
inactive: [1] 18.2% | [2] -17.1% | [3] -25.4% | [4] -50% | [5] -9.45% | [6] 8.2%

C/C=C(/Br)C(=O)O
inactive: [1] -11.6% | [2] -6% | [3] -10.2% | [4] -53.5% | [5] -5.2% | [6] -12.9%

CCCCCC(=O)CC(=O)C(CC)CC
inactive: [1] 16.4% | [2] 12.9% | [3] -1.55% | [4] 1.35% | [5] 6.5% | [6] 12.9%

COc1cc(OC)c(I)cc1Cl
inactive: [1] -10.1% | [2] -37.5% | [3] 4.55% | [4] 13.4% | [5] -29.2% | [6] -12.3%

CN1c2ccccc2C2CCCCC21 (stereo unspecified)
inactive: [1] 11.6% | [2] 9.7% | [3] 2.15% | [4] -20.2% | [5] 22.8% | [6] 4.25%

N#CC1=C(N)OC(C2CC2)=C(C#N)C1c1ccco1 (stereo unspecified)
inactive: [1] -9.75% | [2] -14.1% | [3] -11.1% | [4] 4.45% | [5] -24.8% | [6] -11.9%

NC(=S)/N=C(/c1nc2ccc(Cl)cc2[nH]c1=O)C(O)c1ccccc1Cl (stereo unspecified)
inactive: [1] -2.85% | [2] -21.8% | [3] -20.2% | [4] 4.35% | [5] 22.5% | [6] 5.75%

Cc1ccc(S(=O)(=O)N(C)CCCC#N)cc1
inactive: [1] -11.4% | [2] -16.3% | [3] 6.2% | [4] -3.1% | [5] -6.6% | [6] -19.6%

O=S(=O)(NCCSSCCNS(=O)(=O)c1ccccc1)c1ccccc1
inactive: [1] 45% | [2] 17.5% | [3] 51.6% | [4] 16.6% | [5] 23.6% | [6] 34.7%

CC1(C)N=C(C(N)=O)c2ncn(Cc3ccccc3)c2N1
inactive: [1] -29% | [2] -32.6% | [3] -23.6% | [4] 18.4% | [5] -8.1% | [6] -6.9%

O=C(c1ccccc1)c1ccc2c(c1)N=C(c1ccc(Cl)c(Cl)c1)CC(c1ccc3ccccc3c1)N2 (stereo unspecified)
inactive: [1] 22.2% | [2] 15.4% | [3] -7% | [4] -33.5% | [5] -3.6% | [6] 16.6%

Cc1ccccc1C=NC12CC3CC(CC(C3)C1)C2
inactive: [1] -24.8% | [2] -18.1% | [3] -22.2% | [4] 7.2% | [5] -8.4% | [6] -25.1%

CCN(CC)CC(C)O (stereo unspecified)
inactive: [1] 39.7% | [2] 13.2% | [3] 21% | [4] -26.9% | [5] -9.45% | [6] 30.6%

O=C(Nc1nccs1)c1ccccc1F
inactive: [1] 3.8% | [2] -0.9% | [3] -12.2% | [4] -53.3% | [5] -8.45% | [6] -3.15%

O=Nc1c(S(=O)(=O)O)cc2cc(S(=O)(=O)O)ccc2c1O
inactive: [1] 41.9% | [2] 0.55% | [3] 45.2% | [4] 22.4% | [5] 23.1% | [6] 30.4%

COc1ccccc1NC(=O)Oc1c(C(C)C)cccc1C(C)C
inactive: [1] -5.35% | [2] 5.75% | [3] -3.7% | [4] -1.1% | [5] 20% | [6] -17.4%

CN(C)CCCNC(=O)CCNC(=O)c1cc(NC(=O)c2cc(NC(=O)c3cc(NC(=O)CCCNC(=O)c4cc(NC(=O)c5cc(NC(=O)c6nccn6C)cn5C)cn4C)cn3C)cn2C)cn1C
inactive: [1] 7.55% | [2] -14.8% | [3] -2% | [4] -1.35% | [5] 4% | [6] -25.3%

CN(C)Cc1cc(-c2c(Cl)cccc2Cl)no1
inactive: [1] -18.8% | [2] -10.5% | [3] -10.4% | [4] 4% | [5] 7.1% | [6] -13.6%

CN=Nc1c(O)[nH]c2ccc(C)cc12
inactive: [1] -5.25% | [2] 0.2% | [3] -8.3% | [4] -43.1% | [5] -8.15% | [6] 2.05%

CCOC(=O)C(CC(C)C)NC(=O)c1c2nc3c(C(=O)NC(CC(C)C)C(=O)OCC)cc(NC(C)=O)c(C)c3oc-2c(C)c(=O)c1N (stereo unspecified)
inactive: [1] 8.4% | [2] 34.5% | [3] 34.6% | [4] -4.95% | [5] -6.5% | [6] 48.8%

CSc1ncc(C(N)=O)c(N)n1
inactive: [1] -2.05% and 12% | [2] 3.5% and -12.9% | [3] -3.35% and -9.65% | [4] -38% and -12.4% | [5] -6.7% and -12.6% | [6] 2.45% and 13.2%

CC(=O)c1ccc([N+](=O)[O-])[nH]1
inactive: [1] -16.4% | [2] 23.1% | [3] -32.9% | [4] -3.8% | [5] -3.95% | [6] -5.1%

Cc1cc(C)nc(NS(=O)(=O)c2ccc(NC(=O)c3ccc(Cl)c4c(Nc5ccc(S(=O)(=O)N=C(N)N)cc5)c5ccccc5nc34)cc2)n1
inactive: [1] 28% | [2] 27% | [3] 20.1% | [4] 29.7% | [5] 23.2% | [6] 31.4%

COCCCCCCCCCCCC(=O)O
inactive: [1] -23.4% | [2] 1.3% | [3] -46.2% | [4] -0.15% | [5] -21.2% | [6] -63.7%
